In the library only some 1.2% were active in any assay of this set; here they are far more common.
KCNH2 WT inh = KCNH2 (human, wildtype) channel inhibition. Q12809. U2OS, BacMam KCNH2, thallium flux FluxOr; active compounds read low. activity change, % at 1.84 µM. actives 0.37% (n = 340,000). AID 720551;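 active means maximum activity change below -70%; inconclusive means maximum activity change between -70% and -50%; inactive means maximum activity change above -50%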
Target sequence (Q12809 whole entry, looked up): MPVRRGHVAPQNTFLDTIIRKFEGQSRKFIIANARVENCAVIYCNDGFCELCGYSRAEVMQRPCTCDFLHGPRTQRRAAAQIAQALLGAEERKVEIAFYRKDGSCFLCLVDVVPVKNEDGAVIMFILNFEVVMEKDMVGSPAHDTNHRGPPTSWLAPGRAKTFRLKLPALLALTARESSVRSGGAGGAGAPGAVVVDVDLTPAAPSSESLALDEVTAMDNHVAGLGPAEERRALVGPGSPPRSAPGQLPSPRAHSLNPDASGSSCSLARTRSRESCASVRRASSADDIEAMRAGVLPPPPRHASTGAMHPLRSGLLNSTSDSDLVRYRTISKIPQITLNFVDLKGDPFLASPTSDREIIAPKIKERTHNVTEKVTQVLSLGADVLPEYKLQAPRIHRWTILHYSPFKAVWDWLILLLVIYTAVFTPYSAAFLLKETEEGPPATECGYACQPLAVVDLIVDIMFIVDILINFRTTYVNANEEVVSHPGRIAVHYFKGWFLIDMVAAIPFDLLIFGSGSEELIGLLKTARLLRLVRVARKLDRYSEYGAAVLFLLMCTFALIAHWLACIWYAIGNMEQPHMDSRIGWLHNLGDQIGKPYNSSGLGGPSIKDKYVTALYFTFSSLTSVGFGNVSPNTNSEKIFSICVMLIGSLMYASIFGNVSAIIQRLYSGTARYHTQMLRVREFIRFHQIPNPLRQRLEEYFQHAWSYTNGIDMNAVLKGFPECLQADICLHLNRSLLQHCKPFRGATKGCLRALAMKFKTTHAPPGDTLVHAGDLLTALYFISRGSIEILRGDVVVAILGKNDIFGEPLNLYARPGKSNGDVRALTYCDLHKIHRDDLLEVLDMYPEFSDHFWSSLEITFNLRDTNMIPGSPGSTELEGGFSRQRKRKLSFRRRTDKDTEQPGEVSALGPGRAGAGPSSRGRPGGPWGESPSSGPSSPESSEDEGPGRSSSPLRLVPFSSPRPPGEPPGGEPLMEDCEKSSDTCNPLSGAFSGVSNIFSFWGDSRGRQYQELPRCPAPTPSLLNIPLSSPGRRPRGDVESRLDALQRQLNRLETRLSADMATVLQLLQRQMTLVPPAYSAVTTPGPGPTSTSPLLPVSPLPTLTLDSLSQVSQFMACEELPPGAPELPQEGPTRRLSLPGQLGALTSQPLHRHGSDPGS
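U2OS cells transduced with wild-type KCNH2 virus are loaded with FluxOr dye for 45 min, and thallium flux is measured in kinetic reads before and after stimulation buffer. Rate constants are normalized to DMSO controls.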
KCNH2 3.1 inh = blocks the human KCNH2 3.1 channel isoform. activity change, % (tested at about 1.8 µM). actives 0.95% (n = 340,000). U2OS KCNH2 3.1, thallium flux FluxOr; active compounds read low;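 active means maximum activity change below -70%; inconclusive means maximum activity change from -70% to -50%; inactive means maximum activity change above -50%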;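 further: thallium influx rate constant from kinetic fluorescence after stimulation buffer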
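Kinetic fluorescence (2 min after stimulation buffer) measures Tl+ influx through KCNH2 3.1 expressed by viral transduction in U2OS cells; the rate constant is normalized against DMSO controls serving as positive and negative references.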
Luc counter = Kinase-Glo luciferase inhibition (counter-screen); Potency, µM (doses to about 38.3 µM), usual class: inhibitors; Kinase-Glo luciferase, ATP luminescence, 8 min; AID 1379; actives 0.28% (n = 200,000); active means well fitted inhibition curve with a large enough effect; inconclusive means small, poorly fitted or top-dose-only effect; further: nearly all actives have a fitted effect of over 60% in size
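Light output from Kinase-Glo luciferase with luciferin and 10 uM ATP in 50 mM imidazole pH 7.2, KCl, MgCl2, Tween 20, BSA; compound pin-delivered, 8-min ambient incubation, then luminescence read.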
A number is an active result; n = inactive; u = inconclusive; x = no result given; [ ] = dose if it differs, or a comment.

SMILES	KCNH2 WT inh	KCNH2 3.1 inh	Luc counter
Cc1ccc(C(=O)N2CC(=O)Nc3ccc(F)cc3C2c2ccccc2)cc1 (configuration not stated)	n	n	x
Cc1ccc(CSc2nc3ccncc3n2CC(=O)Nc2cc(C)cc(C)c2)cc1	n	n	n
Cc1cc(C)c(S(=O)(=O)NCc2cccnc2)cc1C	n	n	x
COc1ccc(C(=O)N2CCN(CCc3ccccn3)CC2)cc1	n	-99	x
CCCCC(=O)Nc1cc(C)c(NC(=O)c2ccco2)cn1	n	n	x
COc1ccc(N(C(C)=O)c2nc3ccccc3[nH]2)cc1	n	n	x
Cc1cc(Cl)ccc1OCC(=O)Nc1nc(N)nc(N)n1	x	x	n[7.66 µM]
CC(C)C1N(C(=O)N(C)C)CCN1S(=O)(=O)c1ccccc1 (configuration not stated)	n	-141	x
COC(=O)CN1CCN(C(=O)c2ccco2)CC1	n	n	x
O=C1CCc2cc(S(=O)(=O)NC(C(=O)NCc3cccnc3)c3ccccc3)ccc2N1 (configuration not stated)	n	n	n
COc1ccc(C(CCNCc2ccc(OC(C)C)cc2)c2ccccc2OC)cc1 (configuration not stated)	-88.3	-89.7	x
OCCC1CN(Cc2cccn2-c2nccs2)CCN1Cc1ccccc1 (configuration not stated)	n	n	x
NC(=O)c1ccccc1NC(=O)CN1CCCCCC1	n	n	x
Cn1c(CSCc2ccc(Cl)cc2Cl)n[nH]c1=S	n	n	n
CCN(CC)CCn1c(SCC(=O)Nc2ccc3c(c2)CCC3)nc2ccccc2c1=O	n	-87.4	x
c1ccc(-c2c(-c3ccccc3)n(Cc3ccco3)c3ncnc(NCCCn4ccnc4)c23)cc1	n	x	n
CCOc1cc(C)cc2oc(=O)cc(-c3ccccc3)c12	n	n	n
c1ccc2c(C3=NNC(=NC4CCCCC4)SC3)c[nH]c2c1	n	-86.5	n
Cc1cccc(CC2S/C(=N/N=C/c3ccco3)N(c3ccccc3)C2=O)c1 (configuration not stated)	n	-104	n
COC(=O)c1nnn(-c2nonc2N)c1CN1CCCC1	n	n	x
O=C(Nc1ccc(CSc2ccccc2)cc1)c1ccccc1	n	n	n
Clc1cccc(-c2cc3nc4c(c(NCc5ccco5)n3n2)CCCC4)c1	n	-101	n
COc1ccc(Cn2c(=O)c3[nH]cnc3n(-c3ccc(C)cc3)c2=O)cc1	n	n	x
COc1ccc(NC2CCCN(C(=O)COc3ccc(Cl)cc3C)C2)cc1OC (configuration not stated)	n	x	x
C=CC[n+]1c(C)csc1Nc1ccc(C(=O)O)cc1	x	-79.3	n
SMILES	KCNH2 WT inh	KCNH2 3.1 inh	Luc counter
Cc1cccc(C)c1NC(=O)c1ccccc1C(=O)O	n	n	x
CC(C)NCC[C@@H](O)c1cc2ccccc2o1	x	x	n[7.66 µM]
Oc1ccc(Br)cc1/C=N/n1c(-c2ccccc2)n[nH]c1=S	n	n	x
Nc1nonc1-n1nnc(C(=O)N/N=C/c2ccc(OCc3ccccc3)cc2)c1CN1CCCCC1	n	-98.1	x
CCCC(C)C(=O)Nc1ccc2c(c1)OCCO2 (configuration not stated)	n	n	n
CCOc1ccc(C(=O)Nc2cc(C)ccn2)cc1	n	n	12.6µM
COc1ccc(CCNC(=O)COC(=O)C23CC4CC(CC(Br)(C4)C2)C3)cc1	-88.2	n	n
CN1CCC(NC(=O)c2cc(-c3cccc(Br)c3)nc3ccccc23)CC1	n	n	x
COc1ccc(-n2nc(C(=O)NCC(=O)NCCCN3CCC(C)CC3)c3ccccc3c2=O)cc1Cl	n	n	x
COc1cc(CN2CCC(n3nccc3NC(=O)c3ccccc3OC)CC2)ccc1F	-106	-70	x
O=C(/C=C/c1ccc([N+](=O)[O-])cc1)N(c1ccccn1)C1CCCCC1	n	n	n
Cc1cccc(COCC(Cc2ccccc2)N2CCN(C(=O)c3ccc(C(F)(F)F)cc3)CCC2=O)c1 (configuration not stated)	n	n	n
O=C(Cc1cccc2ccccc12)NNC(=O)c1ccc(Br)o1	n	n	x
COc1ccc([N+](=O)[O-])cc1NC(=O)CN(C)S(=O)(=O)c1ccccc1	n	n	n
COc1ccc(N=C2S/C(=C\c3ccc(Cl)c([N+](=O)[O-])c3)C(=O)N2CCN(C)C)cc1	n	n	x
CC(=O)Nc1ccc(N(C(=O)CNC(=O)c2ccco2)C(C(=O)NCc2ccco2)c2ccccc2F)cc1 (configuration not stated)	n	-111	n
COc1ccc(NC(=O)c2sc3cc(C(F)(F)F)cnc3c2-c2cccs2)cc1	n	-92.2	n
CCOC(=O)c1cc(C#N)c(SC)nc1-c1ccccc1	n	n	n
COc1ccc(-c2csc3nc(C)nc(N4CCC(C)CC4)c23)cc1OC	n	-137	n
CCCCCCCNC(=O)C1(CC2CC(c3cccc(Br)c3)=NO2)CCNCC1 (configuration not stated)	n	-77.2	x
Cc1cc(C)cc(NC(=O)C(c2ccccc2)N2CCN(CC(=O)NC3CC3)CC2)c1 (configuration not stated)	n	n	x
Oc1ccc(/C=N/Nc2nccnc2Cl)cc1	n	n	3.5µM
CN(C)S(=O)(=O)c1ccc(C(=O)NC(=O)CSc2ccccc2)cc1	n	n	n
Cc1nc(N)ncc1CCC1OCCO1	n	n	x
N#CC1(NC(=O)COC(=O)c2nc(Cl)c(Cl)c(N)c2Cl)CCCCC1	n	n	x
SMILES	KCNH2 WT inh	KCNH2 3.1 inh	Luc counter
COc1ccccc1CNC(=O)COC(=O)c1ccc2c(=O)n3c(nc2c1)CCCCC3	n	n	x
CCN(CC)CCN(C(=O)/C=C/c1cccs1)c1nc2ccc(F)cc2s1	n	n	x
O=C(NCC(=O)N(c1cccnc1)C(C(=O)NC1CCCCC1)c1ccccc1F)c1ccco1 (configuration not stated)	-149	-193	x
COc1ccc(-c2cc3ncc(-c4ccccc4)c(N)n3n2)cc1	n	n	11.2µM
CCOc1cc(N2CCOCC2)c(OCC)cc1NC(=O)c1ccccc1N1CCCC1=O	n	n	x
CN(C)CCn1cnc2c1c(=O)[nH]c(=O)n2Cc1ccccc1	-252.3	n	x
CC[C@@]1(O)CC2CN(CCc3c([nH]c4ccccc34)[C@](C(=O)OC)(c3cc4c(cc3OC)N(C)C3[C@@](O)(C(=O)OC)C(OC(C)=O)[C@]5(CC)C=CCN6CC[C@@]43C65)C2)C1 (some centres not stated)	x	x	n
COC(C[C@H](O)C[C@@H](O)[C@H](C)OCc1ccccc1)OC	n	n	x
O=C(O)c1cc(-c2c[nH]c3ccccc23)nc2ccc3ccccc3c12	n	-98	n
COc1ccc(C)cc1N(C(=O)c1ccccc1)c1nc2ccccc2s1	n	n	n
COc1ccc(C(=S)N2CCOCC2)cc1OC(=O)c1ccccc1	n	n	x
CCOC(=O)C1=CN(Cc2cccc(F)c2)S(=O)(=O)N(C)C1c1ccc(F)c(Cl)c1 (configuration not stated)	n	n	x
COc1ccc(C(=O)N2CCN(CCNC(=O)C(=O)Nc3ccc(Br)cc3)CC2)cc1	n	-105	x
O=C(NCc1cccnc1)c1ccccc1NS(=O)(=O)c1ccc(Br)cc1	n	n	x
